Data as given in PubChem BioAssay (EPA / NIEHS).
Values joined by “and” are separate entries in the source; they are usually repeats but may differ in a detail not shown here. Equal values may be shown once. Some structures have more than one record in an assay (separate samples or runs), and their calls can disagree. Active and inactive are the calls of the source. The calls were made as follows: active = hit-call score of the fitted dose curve at least 0.9, where 1 is the maximum; inactive = score below 0.9.

What was measured:
[1] = read-out: C-C motif chemokine 2 (Homo sapiens) (UniProt P13500); experiment: BSK_KF3CT_MCP1: BioMAP Diversity Plus: KF3CT Assay for Monocyte Chemoattractant Protein 1 (MCP1/CCL2) Biomarker Activity (AID 2283073); settings: primary human keratinocytes with fibroblasts; actives raise or lower the signal
In short: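 Human keratinocyte–foreskin fibroblast co-culture; MCP-1 measured by ELISA 24 h after dosing. Bidirectional fit vs DMSO; cytotoxicity tracked by SRB total protein in parallel cultures.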

[2] = read-out: Matrix Metallopeptidase 9 (MMP9), MMP9 (gene 4318); experiment: BSK_KF3CT_MMP9: BioMAP Diversity Plus: KF3CT Assay for Matrix Metallopeptidase 9 (MMP9) Biomarker Activity (AID 2283074); settings: primary human keratinocytes with fibroblasts; actives raise or lower the signal;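 as to AC50: MMP9 protein level quantified by ELISA in the co-culture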
In short: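 MMP-9 quantified by ELISA after 24 h chemical treatment of primary human skin keratinocyte/fibroblast co-cultures; gain or loss fitted against DMSO, with parallel SRB staining (0.1% SRB, 560 nm) for overt cytotoxicity.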

[3] = read-out: urokinase plasminogen activator (uPA), PLAU (gene 5328); experiment: BSK_KF3CT_uPA: BioMAP Diversity Plus: KF3CT Assay for urokinase plasminogen activator (uPA) Biomarker Activity (AID 2283075); settings: primary human keratinocytes with fibroblasts; actives raise or lower the signal
In short: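 ELISA read-out of uPA 24 h after dosing human skin keratinocytes co-cultured with foreskin fibroblasts. Signal change fitted both ways relative to DMSO; sulforhodamine B on parallel cultures marks overt cytotoxicity.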

CD40, CD40 (gene 958) = experiment: BSK_LPS_CD40: BioMAP Diversity Plus: LPS Assay for CD40 Biomarker Activity (AID 2283076); settings: primary human HUVEC with PBMC; actives raise or lower the signal
In short: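 HUVEC plus PBMC co-culture stimulated with LPS; CD40 quantified by ELISA 24 h after compound dosing. Fitting was bidirectional relative to DMSO. SRB staining of parallel cultures flagged overt cytotoxicity.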

[4] = read-out: E-selectin (Homo sapiens) (UniProt P16581); experiment: BSK_LPS_Eselectin: BioMAP Diversity Plus: LPS Assay for Eselectin Biomarker Activity (AID 2283077); settings: primary human HUVEC with PBMC; actives raise or lower the signal
In short: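 Human umbilical vein endothelial cells co-cultured with PBMC under LPS stimulation; cell-surface E-selectin measured by ELISA 24 h after dosing. Change in either direction versus DMSO, with SRB total-protein staining in parallel cultures for cytotoxicity.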

[5] = BSK_LPS_SRB: Viability Assessment in the BioMAP Diversity Plus: LPS Assay (AID 2283079); settings: primary human HUVEC with PBMC;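 also: total protein by sulforhodamine B absorbance as a cytotoxicity measure; measured one day after compound addition; fitted in both directions against DMSO so loss or gain of signal counts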
In short: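 Co-culture of human umbilical vein endothelial cells and PBMC, read 24 h after dosing. Total protein by 0.1% SRB staining after 10% TCA fixation, absorbance at 560 nm; bidirectional fit against DMSO.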

[6] = read-out: Interleukin-1 alpha (IL1a), IL1A (gene 3552); experiment: BSK_LPS_IL1a: BioMAP Diversity Plus: LPS Assay for Interleukin-1 alpha (IL1a) Biomarker Activity (AID 2283080); settings: primary human HUVEC with PBMC; actives raise or lower the signal
In short: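 Human umbilical vein endothelial cells co-cultured with PBMC and stimulated with LPS; IL-1a measured by ELISA 24 h after dosing. Bidirectional fitting against DMSO; cytotoxicity checked by SRB staining in parallel cultures.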

[7] = read-out: Monocyte Chemoattractant Protein-1 (MCP1), CCL2 (gene 6347); experiment: BSK_LPS_MCP1: BioMAP Diversity Plus: LPS Assay for Monocyte Chemoattractant Protein-1 (MCP1) Biomarker Activity (AID 2283081); settings: primary human HUVEC with PBMC; actives raise or lower the signal;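 as to AC50: secreted MCP-1 protein quantified by ELISA in culture supernatant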
In short: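 Human umbilical vein endothelial cells co-cultured with PBMC, LPS-stimulated; secreted MCP-1 measured by ELISA 24 h after compound addition. Bidirectional curve fitting against DMSO baseline; SRB total-protein staining in parallel cultures for cytotoxicity.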

[8] = BSK_LPS_PGE2: BioMAP Diversity Plus: LPS Assay for Prostaglandin E2 (PGE2) Biomarker Activity (AID 2283082); settings: primary human HUVEC with PBMC; actives raise or lower the signal;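 as to AC50: secreted prostaglandin E2 measured by ELISA in LPS-stimulated co-culture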
In short: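 Compounds were added to the LPS co-culture of endothelium and PBMC, and PGE2 was measured by ELISA after 24 h. Responses in either direction were fitted with DMSO as baseline.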

[9] = read-out: Interleukin-8 (IL8), CXCL8 (gene 3576); experiment: BSK_LPS_IL8: BioMAP Diversity Plus: LPS Assay for Interleukin-8 (IL8) Biomarker Activity (AID 2283078); settings: primary human HUVEC with PBMC; actives raise or lower the signal
In short: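 Human umbilical vein endothelial cells co-cultured with PBMC, LPS-stimulated, exposed to compound for 24 h. IL-8 quantified by ELISA; fitted in both directions against DMSO, with SRB total-protein staining of parallel cultures for cytotoxicity.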

Measured: AC50

Sequence of E-selectin (Homo sapiens) (P16581 whole entry, looked up): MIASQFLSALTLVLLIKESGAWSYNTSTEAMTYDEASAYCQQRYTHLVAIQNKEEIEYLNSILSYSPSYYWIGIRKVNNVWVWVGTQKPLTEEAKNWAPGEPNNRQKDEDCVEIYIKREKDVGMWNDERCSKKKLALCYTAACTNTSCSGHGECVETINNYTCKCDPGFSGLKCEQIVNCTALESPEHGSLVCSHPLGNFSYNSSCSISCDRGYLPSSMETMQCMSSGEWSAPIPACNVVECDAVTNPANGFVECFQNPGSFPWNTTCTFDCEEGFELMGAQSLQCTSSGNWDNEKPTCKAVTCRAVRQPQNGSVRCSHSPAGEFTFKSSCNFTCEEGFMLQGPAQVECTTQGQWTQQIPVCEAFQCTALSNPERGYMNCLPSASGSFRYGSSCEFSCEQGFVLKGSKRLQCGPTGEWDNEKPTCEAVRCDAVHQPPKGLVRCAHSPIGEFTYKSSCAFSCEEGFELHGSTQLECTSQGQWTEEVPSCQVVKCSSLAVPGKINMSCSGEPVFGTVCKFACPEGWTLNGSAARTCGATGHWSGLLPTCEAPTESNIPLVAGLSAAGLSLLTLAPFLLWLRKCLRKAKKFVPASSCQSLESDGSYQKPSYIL

CCCN(CCC)c1c([N+](=O)[O-])cc(C(F)(F)F)c(N)c1[N+](=O)[O-]
active: [1] 30.5 µM | [2] 33.6 µM | [3] 37.3 µM | [5] 13.8 µM
not listed: [9]
inactive: all other assays above

O=C(c1ccc(O)cc1O)c1ccc(O)cc1O
inactive: all assays above

COC(=O)c1ccccc1S(=O)(=O)NC(=O)Nc1nc(OC(F)F)cc(OC(F)F)n1
not listed: [9]
inactive: all other assays above

CCNc1nc(N)nc(Cl)n1
inactive: all assays above

COC(=O)CSc1cc(N=c2sc(=O)n3n2CCCC3)c(F)cc1Cl
inactive: all assays above

CN(C)C(=O)Nc1ccc(Cl)c(Cl)c1
active: [8] 7.82 µM
inactive: all other assays above

CSC(=O)c1cccc2nnsc12
not listed: [9]
inactive: all other assays above

CCOC(=O)COc1cc(-n2ncc(C(F)(F)F)c(C)c2=O)c(F)cc1Cl
inactive: all assays above

CCOC(=O)C(C)Oc1ccc(Oc2cnc3cc(Cl)ccc3n2)cc1 (stereo unspecified)
active: [8] 13.1 µM
not listed: [9]
inactive: all other assays above

CCCCC(CC)COC(=O)c1ccccc1C(=O)O (stereo unspecified)
not listed: [9]
inactive: all other assays above

CCOC(=O)C(C)Oc1ccc(Oc2nc3ccc(Cl)cc3o2)cc1 (stereo unspecified)
active: [2] 9.61 µM | [8] 24.3 µM
inactive: all other assays above

CC(C)CCCCCCc1ccc(O)cc1
active: [1] 8.65 µM | [2] 9.76 µM | [3] 9.65 µM | CD40, CD40 (gene 958) 9.28 µM | [4] 12.1 µM | [5] 13.8 µM | [6] 6.77 µM | [8] 6.36 µM

CC(C)(c1ccc(O)cc1)c1ccc(O)cc1
active: [8] 16.6 µM and 10.3 µM and 11.1 µM
inactive: [1] | [2] | [3] | CD40, CD40 (gene 958) | [4] | [5] | [6] | [7] | [8]

Cc1nn(C)c(Oc2ccccc2)c1C=NOCc1ccc(C(=O)OC(C)(C)C)cc1
inactive: [3] | [4]
active: [1] 12.7 µM | [2] 11.8 µM | [9] 8.08 µM | [5] 12.6 µM | [6] 13.2 µM | [7] 17.5 µM | [8] 1.11 µM

COC(=O)c1cccc(C)c1S(=O)(=O)NC(=O)Nc1nc(OCC(F)(F)F)nc(N(C)C)n1
not listed: [9]
inactive: all other assays above

COC(=O)c1c(Cl)nn(C)c1S(=O)(=O)NC(=O)Nc1nc(OC)cc(OC)n1
not listed: [9]
inactive: all other assays above

COc1nc(C)nc(NC(=O)NS(=O)(=O)c2ccccc2OCCCl)n1
not listed: [9]
inactive: all other assays above

CCCOC(=O)c1ccc(C(=O)OCCC)nc1
active: [7] 1.84 µM
not listed: [9]
inactive: all other assays above

O=C(Nc1ccc([N+](=O)[O-])cc1Cl)c1cc(Cl)ccc1O
inactive: [4]
active: [1] 0.148 µM | [2] 0.313 µM | [3] 0.266 µM | CD40, CD40 (gene 958) 0.161 µM | [5] 0.445 µM | [6] 0.109 µM | [8] 0.178 µM
